Measurements reported in PubChem BioAssay AID1159580 (chemical genetic matrix, 2015).
The campaign covered roughly 5,500 compounds. About 2,000 (36%) were called active. About 18% were inconclusive and are not listed. Cut-off read from the data, not from the text of the source: active = normalized growth mostly below about 0.91 (no sharp cut-off); inconclusive = no clear call, values can overlap the other calls; inactive = mostly above about 0.92. The list shows a part of the results.

Assay: chemical genetic growth profiling, strain panel (AID 1159580);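 note: tested at 20 µM; growth read once vehicle control cultures reached saturation at 30 °C; 1 = growth at the plate median or of vehicle wells; lower values mean less growth of the strain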
Conditions: growth OD

Measured: normalized growth

COc1ccc(CCN2CCC(Nc3nc4ccccc4n3Cc3ccc(F)cc3)CC2)cc1
inactive: S. cerevisiae deletion strains, locus YJR066W, strain TOR1, stronger effect = lower value 0.931 | S. cerevisiae deletion strains, locus YKL009W, strain mrt4, stronger effect = lower value 0.99 | S. cerevisiae deletion strains, locus YKL068W, stronger effect = lower value 0.991 | S. cerevisiae deletion strains, locus YKL085W, strain MDH1 (second series), stronger effect = lower value 1.04 | S. cerevisiae deletion strains, locus YKL085W, strain MDH1, stronger effect = lower value 1.04 | S. cerevisiae deletion strains, locus YKL160W, strain elf1, stronger effect = lower value 0.961 | S. cerevisiae deletion strains, locus YKL190W, strain CNB1, stronger effect = lower value 0.992 | S. cerevisiae deletion strains, locus YKR001C, strain vps1, stronger effect = lower value 0.999 | S. cerevisiae deletion strains, locus YKR026C, strain gcn3, stronger effect = lower value 0.945 | S. cerevisiae deletion strains, locus YKR091W, strain srl3, stronger effect = lower value 0.987 | S. cerevisiae deletion strains, locus YLL001W, strain dnm1, stronger effect = lower value 0.954 | S. cerevisiae deletion strains, locus YLL026W, stronger effect = lower value 0.974 | S. cerevisiae deletion strains, locus YLL041C, strain sdh2, stronger effect = lower value 0.969 | S. cerevisiae deletion strains, locus YLR027C, strain aat2, stronger effect = lower value 0.978 | S. cerevisiae deletion strains, locus YLR039C, strain RIC1, stronger effect = lower value 1.19 | S. cerevisiae deletion strains, locus YLR058C, strain SHM2, stronger effect = lower value 0.974 | S. cerevisiae deletion strains, locus YLR102C, strain apc9, stronger effect = lower value 0.991 | S. cerevisiae deletion strains, locus YLR113W, strain HOG1, stronger effect = lower value 0.976 | S. cerevisiae deletion strains, locus YLR221C, strain rsa3, stronger effect = lower value 0.951 | S. cerevisiae deletion strains, locus YLR258W, strain gsy2, stronger effect = lower value 0.962 | S. cerevisiae deletion strains, locus YLR262C, strain YPT6 (second series), stronger effect = lower value 1.05 | S. cerevisiae deletion strains, locus YLR262C, strain YPT6, stronger effect = lower value 1.21 | S. cerevisiae deletion strains, locus YLR268W, strain sec22, stronger effect = lower value 0.969 | S. cerevisiae deletion strains, locus YLR330W, strain CHS5, stronger effect = lower value 0.995 | S. cerevisiae deletion strains, locus YLR342W, strain FKS1 (second series), stronger effect = lower value 0.945 | S. cerevisiae deletion strains, locus YLR342W, strain FKS1, stronger effect = lower value 0.969 | S. cerevisiae deletion strains, locus YLR357W, strain rsc2, stronger effect = lower value 0.986 | S. cerevisiae deletion strains, locus YLR371W, strain rom2, stronger effect = lower value 0.986 | S. cerevisiae deletion strains, locus YLR384C, strain iki3, stronger effect = lower value 1 | S. cerevisiae deletion strains, locus YLR418C, strain cdc73, stronger effect = lower value 0.943 | S. cerevisiae deletion strains, locus YML016C, strain PPZ1, stronger effect = lower value 0.979 | S. cerevisiae deletion strains, locus YML032C, strain rad52, stronger effect = lower value 0.955 | S. cerevisiae deletion strains, locus YML120C, strain ndi1, stronger effect = lower value 0.978 | S. cerevisiae deletion strains, locus YML124C, strain tub3, stronger effect = lower value 0.991 | S. cerevisiae deletion strains, locus YMR078C, strain ctf18, stronger effect = lower value 0.987 | S. cerevisiae deletion strains, locus YMR125W, strain sto1, stronger effect = lower value 0.964 | S. cerevisiae deletion strains, locus YMR129W, stronger effect = lower value 0.995 | S. cerevisiae deletion strains, locus YMR205C, strain PFK2, stronger effect = lower value 0.908 | S. cerevisiae deletion strains, locus YMR223W, strain ubp8, stronger effect = lower value 0.988 | S. cerevisiae deletion strains, locus YMR231W, strain pep5, stronger effect = lower value 0.997 | S. cerevisiae deletion strains, locus YMR263W, strain SAP30, stronger effect = lower value 0.997 | S. cerevisiae deletion strains, locus YMR307W, strain GAS1, stronger effect = lower value 0.894 | S. cerevisiae deletion strains, locus YNL067W, strain RPL9B, stronger effect = lower value 0.982 | S. cerevisiae deletion strains, locus YNL071W, strain lat1, stronger effect = lower value 0.959 | S. cerevisiae deletion strains, locus YNL128W, strain TEP1, stronger effect = lower value 0.984 | S. cerevisiae deletion strains, locus YNL153C, strain GIM3, stronger effect = lower value 1 | S. cerevisiae deletion strains, locus YNL183C, strain NPR1, stronger effect = lower value 0.946 | S. cerevisiae deletion strains, locus YNL209W, strain ssb2, stronger effect = lower value 0.962 | S. cerevisiae deletion strains, locus YNL233W, strain BNI4, stronger effect = lower value 0.959 | S. cerevisiae deletion strains, locus YNL250W, strain rad50, stronger effect = lower value 0.988 | S. cerevisiae deletion strains, locus YNL271C, strain bni1, stronger effect = lower value 0.982 | S. cerevisiae deletion strains, locus YNL298W, strain CLA4, stronger effect = lower value 0.987 | S. cerevisiae deletion strains, locus YNL307C, strain MCK1, stronger effect = lower value 0.969 | S. cerevisiae deletion strains, locus YNL322C, strain KRE1 (second series), stronger effect = lower value 0.991 | S. cerevisiae deletion strains, locus YNR049C, strain mso1, stronger effect = lower value 0.96 | S. cerevisiae deletion strains, locus YNR052C, strain pop2, stronger effect = lower value 0.982 | S. cerevisiae deletion strains, locus YOL006C, strain TOP1, stronger effect = lower value 0.759 | S. cerevisiae deletion strains, locus YOL012C, strain htz1 0.955 | S. cerevisiae deletion strains, locus YOL147C, strain pex11, stronger effect = lower value 0.99 | S. cerevisiae deletion strains, locus YOR061W, strain CKA2, stronger effect = lower value 0.969 | S. cerevisiae deletion strains, locus YOR069W, strain VPS5, stronger effect = lower value 0.993 | S. cerevisiae deletion strains, locus YOR070C, strain gyp1, stronger effect = lower value 0.944 | S. cerevisiae deletion strains, locus YOR080W, strain dia2, stronger effect = lower value 1 | S. cerevisiae deletion strains, locus YOR083W, strain WHI5, stronger effect = lower value 0.927 | S. cerevisiae deletion strains, locus YOR106W, strain vam3, stronger effect = lower value 0.969 | S. cerevisiae deletion strains, locus YOR136W, strain idh2, stronger effect = lower value 0.98 | S. cerevisiae deletion strains, locus YOR144C, strain elg1, stronger effect = lower value 0.986 | S. cerevisiae deletion strains, locus YOR184W, strain ser1, stronger effect = lower value 0.953 | S. cerevisiae deletion strains, locus YOR231W, strain MKK1, stronger effect = lower value 0.973 | S. cerevisiae deletion strains, locus YOR265W, strain rbl2, stronger effect = lower value 0.993 | S. cerevisiae deletion strains, locus YOR316C, strain cot1, stronger effect = lower value 0.994 | S. cerevisiae deletion strains, locus YPL051W, strain arl3, stronger effect = lower value 0.968 | S. cerevisiae deletion strains, locus YPL078C, strain atp4, stronger effect = lower value 0.975 | S. cerevisiae deletion strains, locus YPL106C, strain sse1, stronger effect = lower value 0.894 | S. cerevisiae deletion strains, locus YPL240C, strain hsp82, stronger effect = lower value 0.986 | S. cerevisiae deletion strains, locus YPL241C, strain CIN2, stronger effect = lower value 0.992 | S. cerevisiae deletion strains, locus YPL256C, strain CLN2, stronger effect = lower value 0.982 | S. cerevisiae deletion strains, locus YPR119W, strain clb2, stronger effect = lower value 0.988 | S. cerevisiae deletion strains, locus YPR141C, strain kar3, stronger effect = lower value 0.991 | S. cerevisiae deletion strains, locus YPR163C, strain tif3, stronger effect = lower value 0.988 | S. cerevisiae deletion strains, locus YPR167C, strain met16, stronger effect = lower value 0.976 | S. cerevisiae deletion strains, strain wtn01, stronger effect = lower value 0.974 | S. cerevisiae strains, strain wild type, stronger effect = lower value 0.986
active: S. cerevisiae deletion strains, locus YLR320W, strain mms22, stronger effect = lower value 0.85 | S. cerevisiae deletion strains, locus YLR370C, strain arc18, stronger effect = lower value 0.892 | S. cerevisiae deletion strains, locus YMR058W, strain fet3, stronger effect = lower value 0.865 | S. cerevisiae deletion strains, locus YOR001W, strain rrp6, stronger effect = lower value 0.881 | S. cerevisiae deletion strains, locus YOR270C, strain vph1, stronger effect = lower value 0.607 | S. cerevisiae deletion strains, locus YOR290C, strain snf2, stronger effect = lower value 0.633
